From PubChem BioAssay (NCATS)
Results filed as inconclusive are left out. Unmarked numbers belong to inactive results. Activity calls are given as the source filed them. The call rests on the fitted dose curve; in most records, active means well fitted cell-killing curve with a large enough effect; inconclusive means small, poorly fitted or top-dose-only effect; inactive means flat fitted curve, though single readings scatter. Non-standard residues stand in square brackets, D forms with d. Residues, ends and D or L forms follow the SMILES beside them. *: point of attachment. Nva = CCC[C@H](N)C(=O)O; Cbz = O=C(OCc1ccccc1)*

experiment: qHTS of pediatric cancer cell lines to identify multiple opportunities for drug repurposing: Confirmatory screen for SK-N-SH cells (AID 1347129); conditions: SK-N-SH neuroblastoma cell viability; series mostly up to 46.1 µM; activity change, negative = cytotoxic: at the top concentration;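 further: cells exposed to compound for 48 h before viability read; nearly all actives have a fitted effect of over 60% in size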
Excerpt: Drug repurposing or repositioning has been offered as a strategy for drug development in oncology programs. This approach has special potential for childhood cancers and other rare or orphan diseases, where the expected return on new drug development has been a disincentive to pharmaceuticals.
In this project we exploit the poly-pharmacology of drugs to discover new indications via phenotypic screening of a panel of 19 well-characterized cell lines derived from solid tumors seen in children and adolescents. The goal is to identify approved drugs with previously unrecognized anticancer properties that has the potential to reveal new mechanisms and biological processes involved in carcinogenesis or drug resistance. We employed a titration-based paradigm (quantitative high-throughput screening or qHTS), where all compounds were tested at multiple concentrations for their effect on cell viability. Concentration-response curves (CRCs) were derived directly from the primary screen, and both potency and efficacy values were used to identify compounds with robust bioactivity profiles. We screened the NIH Chemical Genomics Center (NCGC) Pharmaceutical Collection (NPC) and Mechanism Interrogation Plate (MIPE) small molecule collections of approved and investigational compounds against these cell lines; and measured metabolically active cells after 48 hours of compound treatment as a proxy for cell viability.
Assay Submitter: Nathalia J. Martinez, National Center for Advancing Translational Sciences, National Institutes of Health, Rockville, MD, USA; email: natalia.martinez@nih.gov
[1] Shen, M et al. Quantitative high-throughput phenotypic screening of pediatric cancer cell lines identifies multiple opportunities for drug repurposing. Oncotarget 2017 Dec 19;9(4):4758-4772. PMID 29435139.
The cells were obtained from University of North Carolina (UNC), Pediatric Preclinical Testing Program (PPT), and Coriell Institute (CI).
qHTS cell viability assay:
Cells were assayed in growth media at a density of 500-1,000 cells/well. Five microliters of cells were dispensed into 1,536-well, white, solid-bottom, TC-treated plates (Greiner Bio One) using a multidrop dispenser and incubated at 37 degrees C, 5% CO2, under a humidified atmosphere for 5 hours. Twenty-three nanoliters of compounds and controls (neutral control DMSO or positive control bortezomib at final concentration of 2.3 µM) were subsequently transferred by Kalypsys pintool. For primary screens, the MIPE collection was tested at 11-point dilutions (final concentrations range from 0.78 nM to 46 µM) and the NPC collection at 8-point dilutions (final concentrations range from 0.59 nM to 46 µM). Compounds tested in follow-up screens were assayed at 11-point dilutions. Cells were incubated for 48 hours, followed by addition of 3 µL of CellTiter-Glo (Promega). After a 15 min incubation at room temperature, samples were analyzed for luminescence intensity using a ViewLux High-throughput CCD imager equipped with clear filters.
Potency means the concentration at half of the fitted maximal effect.

SMILES	Potency	activity change, negative = cytotoxic [%]
CCN(CC)CCNC(=O)c1c(C)[nH]c(C=C2C(=O)Nc3ccc(F)cc32)c1C	9590 nM (active)	–
CCC(C(=O)O)C1CCC(C)C(C(C)C(O)C(C)C(=O)C(CC)C2OC3(C=CC(O)[C@@]4(CC[C@](C)(C5CC[C@@](O)(CC)C(C)O5)O4)O3)C(C)CC2C)O1 (stereo not given in full)	5900 nM (active)	–
C=C1C(=CC=C2CCC[C@]3(C)[C@@H]([C@H](C)CCCC(C)(C)O)CC[C@@H]23)C[C@@H](O)C[C@@H]1O	–	0.243
C[C@@H](Oc1ccc2[nH]nc(C=Cc3cnn(CCO)c3)c2c1)c1c(Cl)cncc1Cl	–	-25.2
COc1ccc(C[C@@H](C)[C@@H](C)Cc2ccc(OC)c(OC)c2)cc1OC	–	-17.3
C[C@@]12C(=O)OC(=O)[C@@]1(C)C1CCC2O1	5900 nM (active)	–
CNC(=O)Nc1ccc(-c2nc(N3CC4CCC(C3)O4)c3cnn(C4CCC5(CC4)OCCO5)c3n2)cc1	1320 nM (active)	–
O=C1c2c(O)cccc2[C@@H]([C@@H]2O[C@H](CO)[C@@H](O)[C@H](O)[C@H]2O)c2cc(CO)cc(O)c21	–	-1.67
Cc1cnc(Nc2ccc(N3CCN(C)CC3)cc2)nc1Nc1cccc(S(=O)(=O)NC(C)(C)C)c1	2350 nM (active)	–
NC(=O)Nc1cc(-c2ccc(CN3CCOCC3)cc2)sc1C(N)=O	14800 nM (active)	–
C#CCC(Cc1cnc2nc(N)nc(N)c2n1)c1ccc(C(=O)N[C@@H](CCC(=O)O)C(=O)O)cc1 (stereo not given in full)	–	-3.54
CC(=O)SCC(Cc1ccccc1)C(=O)NCC(=O)OCc1ccccc1 (stereo not given)	–	-12.1
CCS(=O)(=O)Nc1ccc2[nH]c(O)c(C(=Nc3ccc(CN4CCCCC4)cc3)c3ccccc3)c2c1	332 nM (active)	–
O=C(C=CC#Cc1cccc(NS(=O)(=O)c2ccccc2)c1)NO	4180 nM (active)	–
CS[C@H]1SC[C@@H]2C(=O)N(C)[C@H](C(C)C)C(=O)OC[C@H](NC(=O)c3cnc4ccccc4n3)C(=O)N[C@H](C)C(=O)N(C)[C@@H]1C(=O)N(C)[C@H](C(C)C)C(=O)OC[C@H](NC(=O)c1cnc3ccccc3n1)C(=O)N[C@H](C)C(=O)N2C	13.2 nM (active)	–
COC(=O)[C@@H]1[C@H]2C[C@@H]3c4[nH]c5ccccc5c4CCN3C[C@@H]2CC[C@@H]1O	–	8.22
CN[C@@H]1C[C@H]2O[C@@](C)([C@H]1OC)n1c3ccccc3c3c4c(c5c6ccccc6n2c5c31)C(=O)N[C@H]4O	332 nM (active)	–
Cc1ccc([N+](=O)[O-])cc1S(=O)(=O)N(C)N=Cc1cnc2ccc(Br)cn12	235 nM (active)	–
CNC(=O)c1ccc(Nc2cc(Nc3ccccc3S(=O)(=O)C(C)C)c3cc[nH]c3n2)nc1	5900 nM (active)	–
O=C1NC(=O)C(=Cc2ccc3nccc(-c4ccncc4)c3c2)S1	4180 nM (active)	–

SMILES	Potency	activity change, negative = cytotoxic [%]
CNC(=O)c1cccc(-c2ccc3c(N4CCOC[C@H]4C)nc(N4CCOC[C@H]4C)nc3n2)c1	2640 nM (active)	–
CS(=O)(=O)N1CCc2c(-c3cnc(N)nc3)nc(N3CCOCC3)nc21	2640 nM (active)	–
CN(C)c1ccc(C(=O)NCCCCCCC(=O)NO)cc1	2350 nM (active)	–
COc1cccc2c1C(=O)c1c(O)c3c(c(O)c1C2=O)C[C@@](O)(C(=O)CO)C[C@@H]3O[C@H]1C[C@H](N)[C@H](OC2CCCCO2)[C@H](C)O1 (stereo not given in full)	4690 nM (active)	–
CCC[C@@H](C=O)NC(=O)[C@H](CC(C)C)NC(=O)[C@H](CC(C)C)NC(=O)OCc1ccccc1 (Cbz-Leu-Leu-[Nva]-aldehyde)	1320 nM (active)	–
CC(C(C)N1CC(=O)NC(=O)C1)N1CC(=O)NC(=O)C1 (stereo not given)	–	3.32
CC(C=CC1=C(C)CCCC1(C)C)=CC=CC(C)=CC(=O)Nc1ccc(O)cc1	38200 nM (active)	–
CN[C@H]1[C@@H](O)[C@@H]2O[C@@H]3O[C@H](C)CC(=O)[C@]3(O)O[C@@H]2[C@@H](NC)[C@H]1O	–	-5.23
CC[C@@]1([C@@H]2O[C@@H]([C@H]3O[C@@](O)(CO)[C@H](C)C[C@H]3C)C[C@H]2C)CC[C@H]([C@]2(C)CC[C@]3(C[C@H](O)[C@@H](C)[C@@H]([C@@H](C)[C@@H](OC)[C@H](C)C(=O)O)O3)O2)O1	645 nM (active)	–
C[C@H](NCc1ccc2c(c1)nc(NC(=O)c1ccc(-c3cn[nH]c3)s1)n2CCc1ccccc1)C(C)(C)C	833 nM (active)	–
O=C(O)C[C@H](O)C[C@H](O)C=Cc1c(C2CC2)nc2ccccc2c1-c1ccc(F)cc1	1320 nM (active)	–
O=S(=O)(O)CCSSCCS(=O)(=O)O	–	10.2
COc1ccc2c(c1OC)C(=O)OC2[C@H]1c2c(cc3c(c2OC)OCO3)CCN1C (stereo not given in full)	–	-23.9
O=C(C=Cc1ccc(CN(CCO)CCc2c[nH]c3ccccc23)cc1)NO	118 nM (active)	–
Cc1ncc(-c2ccnc(Nc3ccc(S(C)(=O)=O)cc3)n2)n1C(C)C	4180 nM (active)	–
CC(C)C[C@H](NC(=O)CNC(=O)c1cc(Cl)ccc1Cl)B1OC(=O)CC(CC(=O)O)(C(=O)O)O1 (stereo not given in full)	–	-2.2
CCOC(=O)C1=C(C)NC(=S)NC1c1cccc(O)c1 (stereo not given)	–	-13.2
CC(C)(O)Cn1c(NC(=O)c2ccc(-c3cn[nH]c3)s2)nc2cc(CN3CCOCC3)ccc21	1320 nM (active)	–
COc1cc(O)c2c(c1)C1OC1C[C@H](O)[C@H](O)C(=O)C=CC[C@H](C)OC2=O (stereo not given in full)	4690 nM (active)	–
CC(=O)O[C@H]1C[C@@H]2CC[C@H]3[C@H]4C[C@H]([N+]5(C)CCCCC5)[C@@H](OC(C)=O)[C@@]4(C)CC[C@@H]3[C@@]2(C)C[C@H]1N1CCCCC1	20900 nM (active)	–
